PubChem BioAssay
Activity calls are given as the source filed them. Unless noted, how the calls were made is not given here.

What was measured:
[1] = anti-His antibody binders, primary screen, artefact control for SMM control protein annotation, biochemical, small-molecule microarray, 635 nm fluorescence (AID 1128); settings: anti-His Alexa647 antibody binding, higher = more signal;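 further: score merges feature fluorescence with signal-to-noise for each printed compound spot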
[2] = tested on: Human papillomavirus type 1a E7 protein (residues 1-88); assay: HPV1a E7 small-molecule binders, primary screen, biochemical, small-molecule microarray, residues 1-88, 635 nm (AID 1129); settings: small-molecule microarray binding, fluorescence 635 nm; higher = more signal
[3] = target: Focal adhesion kinase 1 (Homo sapiens) (UniProt Q05397); assay: small-molecule microarray binders of FAK, primary screen, biochemical, 635/667 nm fluorescence, BSA, DTT (AID 1130); settings: PTK2 binding, 635 nm fluorescence, higher = more signal;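 further: composite of spot emission at 667 nm and signal to noise over triplicate slides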
[4] = tested on: Fibrinogen (Alexa647-labelled); assay: fibrinogen binders on compound microarrays, profiling panel, artefact control for SMM control-protein annotation, biochemical, small-molecule microarray, 635/667 nm fluorescence (AID 1131); settings: fibrinogen-A647 binding fluorescence, higher = more signal;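 further: z-score merges 667 nm fluorescence with per-spot signal-to-noise over triplicate slides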
[5] = target: Follistatin (Homo sapiens) (UniProt P19883); assay: follistatin binders on small-molecule microarrays, primary screen, biochemical, small-molecule microarray, 635/667 nm fluorescence (AID 1132); settings: FST binding, 635 nm fluorescence, higher = more signal
[6] = target: Fibroblast growth factor 2 (Homo sapiens) (UniProt P09038); assay: FGF2 binders on small-molecule microarrays, primary screen, biochemical, small-molecule microarray, 635/667 nm fluorescence (AID 1133); settings: small-molecule microarray binding, FGF2, fluorescence 635/667; higher = more signal
[7] = mitochondrial membrane potential change in A549 cells, profiling panel, cell-based, JC-1 fluorescence, basal, 24 h, 100 nL (AID 1138); settings: higher = more signal;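 further: A549 lung adenocarcinoma cells under basal conditions with no added stimulus; test concentration not given here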
Lefty1 = Lefty1 binders on small-molecule microarrays, primary screen, biochemical, small-molecule microarray, 635/667 nm fluorescence (AID 1139); settings: small-molecule microarray binding, fluorescence 635/667; higher = more signal
[8] = tested on: wheat germ agglutinin (Triticum aestivum), Alexa647-labelled; assay: wheat germ agglutinin binders on compound microarrays, profiling panel, artefact control for SMM control-protein annotation, biochemical, small-molecule microarray, 635/667 nm fluorescence (AID 1140); settings: WGA-A647 binding, 635 nm fluorescence, higher = more signal;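 further: score merges 667 nm feature emission with signal to noise over triplicate slides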
[9] = target: Luciferin 4-monooxygenase (Photinus pyralis) (UniProt P08659); assay: firefly luciferase enzyme inhibitors, primary screen, biochemical, luminescence, purified enzyme, 2006 set (AID 1141); settings: SteadyGlo luminescence, 30 min, higher = more signal, called active from +8 up or from −8 down;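 further: cell-free assay with purified firefly luciferase at 100 ng per well in PBS; test concentration not given here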
[10] = tested on: Wnt5a (protein binding on small-molecule microarray); assay: Wnt5a binders on small-molecule microarray, primary screen, biophysical, 635/667 nm fluorescence (AID 1142); settings: 635 nm fluorescence, higher = more signal;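 further: fluorescence read at 667 nm with signal to noise per printed feature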
[11] = cell viability in Huh7 cells, primary screen, cytotoxicity control for HCV replication inhibitor project, CellTiter-Glo luminescence, basal, 48 h (AID 1143); settings: Huh7 HCV replicon, higher = more signal, called active from +8 up or from −8 down;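 further: Huh7 hepatoma cells carrying a hepatitis C replication reporter with no stimulus; test concentration not given here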
[12] = P. aeruginosa biofilm formation inhibitors, primary screen, PAO1 strain, BacTiter-Glo luminescence, LB-PBS (AID 1144); settings: 12 h, higher = more signal
[13] = CREB reporter modulators without forskolin, primary screen, cell-based, PC12, CRE-LacZ reporter, unstimulated (AID 1145); settings: no forskolin, luminescence, 4.5 h, higher = more signal, called active from +8 up or from −8 down
[14] = CREB reporter modulators under forskolin, primary screen, cell-based, PC12, CRE-LacZ reporter, forskolin-stimulated (AID 1146); settings: luminescence, 4.5 h, higher = more signal, called active from +8 up or from −8 down;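 further: PC12 cells with 6xCRE LacZ reporter stimulated by forskolin 10 µM; beta-galactosidase reporter signal reflecting CREB driven transcription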
[15] = target: Streptavidin (Streptomyces avidinii) (UniProt P22629); assay: streptavidin binders on small-molecule microarray, primary screen, artefact control for SMM compound annotation, biophysical, 635/667 nm fluorescence (AID 1147); settings: streptavidin binding, higher = more signal;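 further: signal reflects streptavidin binding to arrayed compounds as a control protein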
[16] = small-molecule binders of probe aInhba, primary screen, biochemical, small-molecule microarray, 635/667 nm fluorescence (AID 1148); settings: higher = more signal;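 further: score merges 667nm spot fluorescence with signal-to-noise for antibody binding to printed compounds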
Torsin-1A (Homo sapiens) [17] = target: Torsin-1A (Homo sapiens) (UniProt O14656); assay: torsin A binders from cell lysate, primary screen, small-molecule microarray, wild-type, 635/667 nm (AID 1149); settings: COS7 hTOR1A-WT lysate, 635 nm fluorescence, higher = more signal
Torsin-1A (Homo sapiens) [18] = target: Torsin-1A (Homo sapiens) (UniProt O14656); assay: small-molecule binders of mutant TOR1A in lysate, primary screen, cell lysate, small-molecule microarray, COS7 lysate, 635/667 nm fluorescence (AID 1150); settings: COS7 hTOR1A mutant lysate, 635 nm fluorescence, higher = more signal;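 further: score pools 667 nm emission and signal to noise measuring lysate protein binding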
[19] = tested on: Sonic hedgehog protein (Shh); assay: small-molecule binders of Shh protein, primary screen, biochemical, small-molecule microarray, 635/667 nm fluorescence (AID 1151); settings: small-molecule microarray binding, 635 nm fluorescence; higher = more signal;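 further: Shh protein binding to compounds spotted on small-molecule microarray slides; score combines spot fluorescence intensity with signal-to-noise across triplicate slides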

Sequence of Focal adhesion kinase 1 (Homo sapiens) (Q05397 whole entry, looked up): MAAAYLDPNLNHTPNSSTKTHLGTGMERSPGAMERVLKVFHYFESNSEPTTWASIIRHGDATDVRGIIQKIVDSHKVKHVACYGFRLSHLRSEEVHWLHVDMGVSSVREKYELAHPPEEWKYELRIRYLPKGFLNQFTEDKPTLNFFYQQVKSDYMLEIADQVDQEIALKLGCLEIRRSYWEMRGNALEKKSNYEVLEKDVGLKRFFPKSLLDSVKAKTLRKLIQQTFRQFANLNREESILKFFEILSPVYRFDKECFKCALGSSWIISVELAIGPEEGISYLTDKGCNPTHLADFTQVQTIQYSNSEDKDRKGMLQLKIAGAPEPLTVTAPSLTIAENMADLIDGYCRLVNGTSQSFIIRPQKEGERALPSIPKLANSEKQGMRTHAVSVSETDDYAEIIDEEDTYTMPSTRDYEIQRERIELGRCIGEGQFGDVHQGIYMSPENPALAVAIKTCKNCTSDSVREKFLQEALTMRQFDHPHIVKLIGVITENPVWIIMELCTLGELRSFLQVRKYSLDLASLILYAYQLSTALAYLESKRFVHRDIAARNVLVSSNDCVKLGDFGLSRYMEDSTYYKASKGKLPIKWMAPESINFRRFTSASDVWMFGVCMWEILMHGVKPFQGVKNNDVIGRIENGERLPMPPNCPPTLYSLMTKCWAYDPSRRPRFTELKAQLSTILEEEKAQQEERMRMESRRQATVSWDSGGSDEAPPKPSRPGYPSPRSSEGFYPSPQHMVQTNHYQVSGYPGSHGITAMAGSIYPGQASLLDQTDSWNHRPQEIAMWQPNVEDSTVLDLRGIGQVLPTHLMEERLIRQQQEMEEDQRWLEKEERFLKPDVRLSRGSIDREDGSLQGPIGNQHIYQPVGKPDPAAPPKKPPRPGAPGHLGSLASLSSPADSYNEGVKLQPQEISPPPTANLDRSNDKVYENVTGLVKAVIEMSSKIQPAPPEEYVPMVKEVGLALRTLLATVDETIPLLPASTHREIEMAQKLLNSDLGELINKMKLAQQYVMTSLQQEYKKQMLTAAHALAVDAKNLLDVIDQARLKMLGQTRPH
Sequence of Fibroblast growth factor 2 (Homo sapiens) (P09038 whole entry, looked up): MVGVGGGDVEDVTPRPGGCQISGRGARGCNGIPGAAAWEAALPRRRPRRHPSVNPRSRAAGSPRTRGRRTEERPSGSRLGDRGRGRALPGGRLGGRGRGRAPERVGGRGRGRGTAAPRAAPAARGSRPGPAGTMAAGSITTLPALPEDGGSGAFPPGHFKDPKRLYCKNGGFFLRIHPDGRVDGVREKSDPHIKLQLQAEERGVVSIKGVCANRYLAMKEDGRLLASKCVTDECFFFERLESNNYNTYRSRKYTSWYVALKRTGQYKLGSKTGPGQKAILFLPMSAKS
Sequence of Torsin-1A (Homo sapiens) (O14656 whole entry, looked up): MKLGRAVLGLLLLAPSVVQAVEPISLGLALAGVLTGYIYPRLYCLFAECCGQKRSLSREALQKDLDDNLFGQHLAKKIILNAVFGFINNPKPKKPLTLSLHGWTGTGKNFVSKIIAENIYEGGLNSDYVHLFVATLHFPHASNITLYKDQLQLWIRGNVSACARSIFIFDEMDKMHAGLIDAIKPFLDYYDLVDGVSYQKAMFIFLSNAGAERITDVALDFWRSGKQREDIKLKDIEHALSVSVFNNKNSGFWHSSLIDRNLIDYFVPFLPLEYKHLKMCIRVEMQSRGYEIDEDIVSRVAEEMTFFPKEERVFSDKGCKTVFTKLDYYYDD
Sequence of Follistatin (Homo sapiens) (P19883 whole entry, looked up): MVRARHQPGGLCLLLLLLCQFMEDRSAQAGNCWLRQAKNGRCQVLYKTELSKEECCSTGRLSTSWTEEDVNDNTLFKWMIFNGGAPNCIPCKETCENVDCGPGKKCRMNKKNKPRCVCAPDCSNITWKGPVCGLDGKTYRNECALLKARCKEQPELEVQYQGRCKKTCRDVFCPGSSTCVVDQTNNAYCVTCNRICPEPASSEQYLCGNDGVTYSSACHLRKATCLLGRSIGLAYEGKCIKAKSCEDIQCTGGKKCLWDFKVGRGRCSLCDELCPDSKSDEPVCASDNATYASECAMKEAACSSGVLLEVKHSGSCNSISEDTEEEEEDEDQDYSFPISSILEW
Sequence of Luciferin 4-monooxygenase (Photinus pyralis) (P08659 whole entry, looked up): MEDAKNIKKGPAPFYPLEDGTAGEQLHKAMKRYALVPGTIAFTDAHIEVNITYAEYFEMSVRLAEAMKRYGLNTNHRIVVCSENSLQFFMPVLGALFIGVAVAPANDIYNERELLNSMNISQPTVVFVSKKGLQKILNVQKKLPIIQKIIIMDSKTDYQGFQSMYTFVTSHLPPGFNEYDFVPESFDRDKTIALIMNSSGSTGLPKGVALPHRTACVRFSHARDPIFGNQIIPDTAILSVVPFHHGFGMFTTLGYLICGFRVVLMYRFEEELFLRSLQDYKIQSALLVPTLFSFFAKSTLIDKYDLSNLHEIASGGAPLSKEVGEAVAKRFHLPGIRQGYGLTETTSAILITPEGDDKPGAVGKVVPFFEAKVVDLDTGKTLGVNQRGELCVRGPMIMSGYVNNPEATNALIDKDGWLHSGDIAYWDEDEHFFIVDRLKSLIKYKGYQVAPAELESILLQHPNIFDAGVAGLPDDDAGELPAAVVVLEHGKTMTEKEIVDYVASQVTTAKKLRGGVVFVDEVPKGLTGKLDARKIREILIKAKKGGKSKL
Sequence of Streptavidin (Streptomyces avidinii) (P22629 whole entry, looked up): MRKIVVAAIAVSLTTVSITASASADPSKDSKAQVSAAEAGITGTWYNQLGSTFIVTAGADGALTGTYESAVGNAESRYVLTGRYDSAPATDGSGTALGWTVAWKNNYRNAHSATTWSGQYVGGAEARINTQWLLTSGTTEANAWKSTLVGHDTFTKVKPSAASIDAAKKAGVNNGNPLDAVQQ

Compound	composite z-score [1]	composite z-score [2]	composite z-score [3]	composite z-score [4]	composite z-score [5]	composite z-score [6]	z-score [7]	composite z-score (Lefty1)	composite z-score [8]	z-score [9]	composite z-score [10]	z-score [11]	z-score [12]	z-score [13]	z-score [14]	composite z-score [15]	composite z-score [16]	composite z-score (Torsin-1A (Homo sapiens) [17])	composite z-score (Torsin-1A (Homo sapiens) [18])	composite z-score [19]
COc1ccc([Si](C)(C)[C@@H]2[C@@H](CC(=O)N3CCC[C@H]3CO)O[C@]3(C(=O)N(Cc4cccc(N5C(=O)COc6ccccc65)c4)c4ccccc43)[C@H]2C)cc1	1.43	1.21	0.438	0.711	0.821	1.22	-0.522	0.984	1.15	-0.23 (inactive)	0.326	-5.39 (inactive)	0.425 (inactive)	1.5 (inactive)	-0.361 (inactive)	0.554	-0.0494	0.95	0.938	1.12
COC(=O)[C@@]1(Cc2ccc(F)cc2)[C@H]2c3cc(C(=O)N4CCCC4)n(Cc4ccc(C)c(F)c4F)c3C[C@H]2CN1C(=O)c1ccccc1	1.39	0.821	0.572	0.511	-0.115	-0.132	-0.494	-0.605	0.921	-12.5 (active)	-0.175	-0.944 (inactive)	-0.298 (inactive)	1.15 (inactive)	-0.177 (inactive)	-0.286	0.12	-0.259	-0.407	-0.472
CCOC(=O)C[C@H]1[C@H](OC(=O)c2ccc(C(=O)c3ccccc3)cc2)[C@@H](NC(=O)C2CCCCC2)c2cc(OCCCO)ccc2N1C(=O)c1ccc2ccccc2n1	0.497	0.835	0.0096	0.102	0.796	0.979	0.956	1.41	0.0469	0.425 (inactive)	0.233	0.233 (inactive)	-1.09 (inactive)	-0.215 (inactive)	-0.825 (inactive)	0.731	-0.0933	0.772	0.298	0.93
COc1ccccc1CN1C(=O)c2ccccc2[C@](Cc2ccccc2I)(C(=O)O)[C@@H]1c1ccc(CO)cc1	1.76	1.21	0.758	0.809	1.26	1.33	0.227	0.74	0.762	-1.01 (inactive)	0.638	-1.03 (inactive)	0.776 (inactive)	0.145 (inactive)	-0.677 (inactive)	1.09	0.0753	0.399	1.54	1.61
O=C1C[C@]2(c3ccc([N+](=O)[O-])cc3)C(=O)N(C3CC3)c3cc(CO)ccc3[C@H]2N1CC12CC3CC(CC(C3)C1)C2	-0.496	-0.336	-0.421	-0.168	-0.579	-0.364	-1.17	-1.5	-0.456	-0.124 (inactive)	-0.178	-2.19 (inactive)	0.332 (inactive)	-0.179 (inactive)	1.23 (inactive)	-0.368	-0.0403	-1.26	0.228	-0.7
CC1=C2[C@@H](CCc3ccccc3)OB(O)C[C@@H]2[C@@H]2C(=O)N(C)C(=O)[C@@H]2C1	-0.463	0.591	0.0327	0.762	0.587	0.509	-0.0475	0.617	0.344	0.143 (inactive)	0.318	-0.239 (inactive)	-0.294 (inactive)	-0.866 (inactive)	0.829 (inactive)	-0.0498	-0.252	-0.126	0.355	0.464
CCOC(=O)C[C@H]1[C@H](OC(=O)c2ccc(C(=O)c3ccccc3)cc2)[C@@H](NC(=O)c2ccc3ccccc3n2)c2cc(OCCCO)ccc2N1C(=O)Cc1ccc(OC)cc1	-0.249	0.656	0.0555	0.692	0.259	0.52	-0.44	0.208	0.207	0.541 (inactive)	-0.126	-0.124 (inactive)	0.458 (inactive)	-0.215 (inactive)	-0.357 (inactive)	0.982	-0.0521	-0.077	0.292	-0.381
CO[C@H]1O[C@H](CO)[C@@H](OC(=O)Nc2ccc(Br)cc2)[C@@H]2OC(=O)[C@@H](Cc3ccccc3)C/C=C/C[C@H](Cc3ccccc3)C(=O)O[C@@H]12	2.43	1.16	0.619	0.442	0.313	0.397	2.5	-0.0196	0.424	-1.38 (inactive)	0.891	-5.16 (inactive)	-0.435 (inactive)	-0.263 (inactive)	-0.396 (inactive)	-0.0062	0.115	0.048	0.91	0.0376
CN(C)C(=O)[C@]1(Cc2ccccc2CN=[N+]=[N-])N=C(c2ccc(OCCCO)cc2)O[C@@H]1c1ccccc1	2.24	1.22	0.48	0.947	0.987	0.658	-0.439	0.035	1.02	0.582 (inactive)	0.682	-5.61 (inactive)	-0.528 (inactive)	0.502 (inactive)	-0.579 (inactive)	0.792	0.111	0.178	0.729	-0.18
CCCCCN1CC=CC23O[C@@H]4/C=C\CCCOC(=O)C4[C@H]2C(=O)N(C(C)CO)[C@@H]3C1=O (stereo not given in full)	0.465	-0.402	-0.249	0.659	-0.87	-1.08	0.17	-0.476	0.916	-0.179 (inactive)	-0.917	0.194 (inactive)	-1.24 (inactive)	-1.43 (inactive)	-1.24 (inactive)	-0.783	-0.128	-3.18	-2.48	0.0074
